TIM10 inh: growth inhibitors of TIM10 yeast strain; AID 463195; S. cerevisiae TIM10 strain growth, BacTiter-Glo luminescence, 24 h; hit rate 1.4% among 330,000; inhibition, % at 10 µM;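 active means inhibition of 40% or more at the single tested concentration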;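 further: wild-type TIM10 isogenic control strain grown at permissive 25 °C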
tim23-1 inh: tim23-1 yeast growth inhibition. inhibition, % at 20 µM. hit rate 1.3% among 330,000. S. cerevisiae tim23-1 growth, BacTiter-Glo luminescence, 24 h;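 active means growth inhibition of the mutant yeast at or above 50%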;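 further: temperature-sensitive mutant grown at 25 °C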
tim10-1 inh: growth inhibitors of tim10-1 mutant yeast. S. cerevisiae tim10-1 ts strain growth, BacTiter-Glo, 24 h. inhibition, % at 20 µM. hit rate 2.2% among 330,000;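 active means inhibition of at least 40%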;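 further: mutant grown at 25 °C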
PfHsp90 yeast 2: growth inhibition of yeast expressing Plasmodium Hsp90. S. cerevisiae expressing PfHsp90, BacTiter-Glo ATP, 48 h; yeast lacking PDR1 and PDR3 efflux regulators. inhibition, % at 9.4 µM. hit rate 0.32% among 310,000. AID 504621;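 active means every replicate shows inhibition above about 80%, whatever the replicate mean, limit read from the data; inconclusive means mean inhibition reaches the set limit but some replicate falls short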
EBI2 antag: antagonists of human EBI2 receptor. inhibition, % at 5 µM. P32249. EBI2 beta-arrestin recruitment, luminescence, 7a,25-OHC stimulated. hit rate 0.81% among 360,000. AID 651636; in the data active means inhibition above about 38%;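 further: enzyme fragment complementation signal reports receptor beta-arrestin coupling in cells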
Target sequence (P32249 whole entry, looked up, the tested form may be a part): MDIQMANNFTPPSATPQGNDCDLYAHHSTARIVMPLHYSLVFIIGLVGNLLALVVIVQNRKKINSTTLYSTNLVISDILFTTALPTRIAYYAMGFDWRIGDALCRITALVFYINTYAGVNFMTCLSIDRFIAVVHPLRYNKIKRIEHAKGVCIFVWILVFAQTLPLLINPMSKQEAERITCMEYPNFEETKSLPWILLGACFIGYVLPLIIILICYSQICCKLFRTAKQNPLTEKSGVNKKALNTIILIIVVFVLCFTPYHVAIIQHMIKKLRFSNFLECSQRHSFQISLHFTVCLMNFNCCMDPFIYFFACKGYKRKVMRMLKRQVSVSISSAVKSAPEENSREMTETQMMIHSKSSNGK
SKKanGAS inh: inhibitors of SKKanGAS S. pyogenes growth in kanamycin (SK-promoter or general growth effect); inhibition, % at 7.5 µM; hit rate 1.3% among 300,000; BacTiter-Glo, 6 h; AID 1662;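 active means mean replicate score, as percent of positive control median, at least 50; inconclusive means mean below 50 but one replicate at or above 50; inactive means mean and every replicate below 50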;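 further: strain carries kanamycin resistance gene driven by streptokinase promoter and grows in 40 µg/ml kanamycin; loss of luminescence reflects streptokinase promoter inhibition or plain growth inhibition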
tim10-1 conf: tim10-1 yeast growth inhibition, confirmed. shares compounds with tim10-1 inh. S. cerevisiae tim10-1 ts strain growth, BacTiter-Glo, 24 h. inhibition, % at 20 µM. hit rate 56% among 7,400. AID 463213;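 active means inhibition of yeast growth at or above a set limit in either of two repeat tests at 20 µM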;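 further: tim10-1 mutant grown at permissive 25 °C to find synthetic lethal compounds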
TIM10 conf: confirmation of TIM10 yeast growth inhibitors; hit rate 63% among 4,600; S. cerevisiae tim10 strain growth, BacTiter-Glo luminescence, 24 h; inhibition, % at 10 µM; shares compounds with TIM10 inh;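 active means inhibition of yeast growth at or above a set limit in either of two replicates at 10 µM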; further: this counterscreen used the strain with wild-type TIM10
tim23-1 confirm: confirmation of tim23-1 mutant yeast growth inhibitors. hit rate 83% among 4,400. shares compounds with tim23-1 inh. S. cerevisiae tim23-1 growth, BacTiter-Glo luminescence, 24 h. AID 463218. inhibition, % at 20 µM;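 active means inhibition above about 39% in either of two replicate wells at 20 µM, limit read from the data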;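 further: temperature-sensitive tim23-1 mutant grown at 25 °C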
Numbers stand for hits; i = inactive; ? = inconclusive; nt = no result shown. An excerpt weighted towards active compounds, which were near 4.7% of everything screened.

SMILES	TIM10 inh	tim23-1 inh	tim10-1 inh	PfHsp90 yeast 2	EBI2 antag	SKKanGAS inh	tim10-1 conf	TIM10 conf	tim23-1 confirm
COc1c(F)c(F)c(C(=O)Nc2c(C)cc(Br)cc2C)c(F)c1F	i	i	i	i	i	i	nt	nt	nt
COC(=O)C1=C(C)N(c2ccc(Cl)c(Cl)c2)C(=O)C1	43.4	59.0	45.9	i	i	i	47.1	38.8	50.4
Cc1cccc(Cn2cc(/C=C/[N+](=O)[O-])c3ccccc32)c1	67	67	66	nt	i	i	71	82	74
COc1ccc(-c2sc3cc4c(cc3c2C#Cc2cncn2C)OCO4)cc1	i	i	i	i	i	nt	nt	nt	nt
CC(/C=N/n1c(COc2ccccc2)n[nH]c1=S)=C\c1ccccc1	i	51	43	i	i	i	i	nt	50
CCSc1nsc(NC(=O)Nc2cccc(F)c2)n1	69	78	61	i	i	66	72	60	84
CCN(CC(=O)Nc1ccc(NC(C)=O)cc1)C(=O)CCCc1nc2ccccc2s1	i	i	i	nt	i	nt	nt	nt	nt
Cc1ccc(NC(=O)NCc2nc3ccccc3n2C)cc1	i	i	i	i	i	i	nt	nt	nt
O=[N+]([O-])c1nccn1CC(O)CO (configuration not stated)	nt	nt	nt	nt	i	nt	nt	nt	nt
Cc1cc(N)n2ncc(-c3cccc(Br)c3)c2n1	51.4	81.5	45.6	i	i	nt	50.2	52.5	40.0
CCCCOc1ccc(C(=O)CCN2CCCCC2)cc1	i	50	47	i	i	i	i	nt	66
Cc1ccnc(NC(=O)CCC(=O)N(CC(=O)NC2CCCCC2)CC2CCCO2)c1 (configuration not stated)	i	i	i	i	i	i	nt	nt	nt
Cc1cccc(C(=O)N/N=C/c2cc(Br)c(Br)o2)c1	45	60	41	i	i	i	i	i	76
COc1ccc(CC(=O)Nc2nc(OCC(F)(F)F)cnc2-c2ccc(Cl)cc2Cl)cc1	nt	nt	nt	nt	i	nt	nt	nt	nt
COc1ccc(C(CNC(=O)C(C)(C)Oc2ccc(Cl)cc2)N2CCOCC2)cc1 (configuration not stated)	nt	nt	nt	i	i	nt	nt	nt	nt
O=C(Nc1scc(-c2ccccc2)c1C(=O)O)c1ccc(F)cc1	60.3	84.8	67.0	i	i	i	71.8	45.4	86.5
CC(=O)NCCn1c(SCc2ccc(C)cc2C)nc2ccccc2c1=O	i	56	40	i	i	i	i	nt	i
COc1cccc(/C=N/NC(=O)C(=O)NCc2ccco2)c1OC	i	i	i	i	i	i	nt	nt	nt
CCOC1=C2CN(S(=O)(=O)c3ccc(C)cc3)[C@H](c3ccccc3)C[C@@H]2N(S(=O)(=O)c2ccc(C)cc2)[C@H](c2cccs2)C1	nt	nt	nt	nt	i	nt	nt	nt	nt
O=C(NCCNC(=O)C(c1ccccc1)c1ccccc1)c1ccco1	i	i	i	i	i	i	nt	nt	nt
Cc1ccc(-c2csc(NC(=O)c3ccc(F)cc3)c2C(=O)O)cc1	82.3	77.2	81.2	i	i	i	81.7	94.2	88.4
CCOC(=O)C1=NN(C(=O)c2ccccc2)C(O)(c2ccc(C)cc2)C1 (configuration not stated)	i	i	i	i	i	i	nt	nt	nt
Cc1cccc(NC(=O)Cc2coc3ccc4ccccc4c23)n1	i	51	46	i	i	i	36	nt	56
N#C/C(=C\c1cc(Br)ccc1F)C(=O)NC1CC1	51	90	77	i	i	i	60	80	91
COc1ccc(-c2csc(NC(=O)c3ccc(C(C)(C)C)cc3)c2C(=O)O)cc1	73.4	84.7	84.5	nt	nt	81.8	83.3	92.3	89.5
SMILES	TIM10 inh	tim23-1 inh	tim10-1 inh	PfHsp90 yeast 2	EBI2 antag	SKKanGAS inh	tim10-1 conf	TIM10 conf	tim23-1 confirm
CC(C)(C)c1ccc(/C=C(\C#N)C(=O)NC2CC2)cc1	58	85	51	nt	i	i	78	65	51
O=c1c2c(-c3cccs3)csc2ncn1/N=C/c1ccccn1	i	60.9	56.3	i	i	i	60.0	nt	62.5
N#C/C(=C\c1ccc(F)c(Br)c1)C(=O)NC1CC1	44	84	48	i	i	i	46	58	74
O=C(Oc1c(Cl)cc(Cl)c2cccnc12)c1cccs1	64	56	44	99	i	92	48	57	62
CC(C)(C)C(=O)OC/C(N)=N/OC(=O)c1ccc(Cl)c(Cl)c1	77.3	84.0	62.6	i	i	i	42.1	85.6	68.6
COC(=O)/C(=C(/F)SCC(C)=O)C(F)(F)F	i	i	i	nt	nt	i	nt	nt	nt
O=C(c1cc(-c2ccc(O)cc2)on1)N1CCN(c2ccc(F)cc2)CC1	41.1	51.8	48.9	i	i	i	i	40.6	46.4
Oc1ccc(Br)cc1-c1cc(-c2ccco2)[nH]n1	43	68	48	i	i	i	32	34	52
CCC(=O)NC(=S)Nc1cccc(Cl)c1N1CCCC1	i	i	i	nt	i	i	nt	nt	nt
COc1ccc(-c2[nH]ncc2/C=N/NC(=O)c2ccncc2)c(OC)c1	i	i	i	i	i	i	nt	nt	nt
CCCSc1nc(C)c2cc(C)cc(C)c2n1	i	i	i	i	i	i	nt	nt	nt
Cc1ccc2oc(C(=O)N3CCC(C(N)=O)(N4CCCCC4)CC3)c(C)c2c1	i	i	i	i	i	i	nt	nt	nt
O=S(=O)(NCc1ccccc1)c1ccc(-c2cnc(C3CC3)o2)cc1	i	i	i	i	i	i	nt	nt	nt
Oc1c(Cl)cc(Cl)cc1C=Nc1cc(C(F)(F)F)ccc1N1CCc2ccccc2C1	i	58	60	i	i	87	36	nt	59
N/C(=N\OC(=O)N1c2ccccc2Sc2ccccc21)c1ccccc1	84	66	61	i	i	i	48	85	50
Cc1ccc(C)c(C(=O)Nc2nc3ccccc3[nH]2)c1	i	i	i	i	i	i	nt	nt	nt
CC(C)c1c(C(=O)N/N=C/c2ccc(C(F)(F)F)cc2)nnn1-c1nonc1N	i	i	i	i	i	i	nt	nt	nt
CCN1C(=O)C(C)S/C1=N\S(=O)(=O)c1ccc(Cl)s1 (configuration not stated)	i	i	i	i	i	i	nt	nt	nt
OCCSc1nc(-c2cccnc2)nc2ccccc12	i	i	i	i	i	i	nt	nt	nt
CC1CCc2nc(/C(C#N)=C/c3ccncc3)sc2C1 (configuration not stated)	i	i	i	i	i	i	nt	nt	nt
COc1ccc(CN(C)C(=O)c2cccc(NC(=O)CC3SC(N4CCCCC4)=NC3=O)c2)c(OC)c1 (configuration not stated)	nt	nt	nt	i	i	nt	nt	nt	nt
CCOC(=O)N1C(=O)[C@](c2ccc(Cl)cc2)(C(C)C)N1C(=O)OCC	i	61.2	42.5	i	i	i	41.8	nt	56.1
CCN(C(=O)CO/N=C/c1ccc(OC)cc1OC)c1c(N)n(Cc2ccccc2)c(=O)[nH]c1=O	i	i	i	i	i	nt	nt	nt	nt
CCN(CC)C1CC(=O)N(c2cccc(C)c2)C1=O (configuration not stated)	i	54	59	nt	nt	i	56	nt	66

Bioassay records: PubChem BioAssay, several laboratories
